Assay outcomes (PubChem BioAssay)
Vaccinia mCherry = vaccinia inhibition (mCherry reporter). Vaccinia virus mCherry reporter infection, fluorescence. Potency, µM (highest dose often 36.5 µM), hits mostly inhibitors. actives 0.63% (n = 310,000); calls by dose curve; tested in A549 cells; note: nearly all actives have a fitted effect of over 35% in size
Vaccinia Venus = inhibitors of vaccinia virus (Venus reporter); Potency, µM (top dose mostly 36.5 µM), hits mostly inhibitors; actives 0.46% (n = 330,000); Vaccinia virus Venus reporter expression, fluorescence; AID 720580; calls by dose curve; tested in A549 cells; note: nearly all actives have a fitted effect of over 30% in size
Cycloheximide cs = counter-screen hit for Shiga toxin inhibitors, cycloheximide; actives 12% (n = 300,000); max response, %; AID 2314; cell reporter, cycloheximide protein synthesis inhibition counterscreen; in the data active = max response mostly above about 13%, no sharp cut-off; inactive = mostly below about 14%; note: read at 38.3 µM for the half of the compounds with a filed dose
Shiga toxin inh = Shiga toxin inhibition | Vero cells, Shiga toxin protein synthesis inhibition reporter | inhibition, % at 38.7 µM | actives 9.2% (n = 290,000); in the data active = inhibition mostly above about 28%, no sharp cut-off; inactive = mostly below about 43%
LASV entry inh = Lassa virus entry inhibition; Potency, µM (highest dose often 37.9 µM), actives largely listed as inhibitors; Lassa virus pseudotype entry inhibition, cell reporter; AID 540256; actives 1.2% (n = 300,000); calls by dose curve; tested in HEK293 cells; note: nearly all actives have a fitted effect of over 50% in size
Marburg entry inh = blocks Marburg virus binding to or entry into cells; Marburg virus pseudotyped entry inhibition, cell reporter; Potency, µM (series often up to 37.8 µM), most hits filed as inhibitors; actives 1.8% (n = 300,000); calls by dose curve; tested in HEK293 cells
Of the large screens only hits and unclear results are named; the others gave an inactive call. This is one part of a sample in which hits are shown more often than they occur.

Cc1cccc2c1OCC/C2=N\NC(=O)COc1ccccc1	Cycloheximide cs 60, Shiga toxin inh 133, Marburg entry inh inconclusive (no result: Vaccinia mCherry, Vaccinia Venus)
CNS(=O)(=O)c1cccc(C(=O)OCCCOC(=O)c2cccc(S(=O)(=O)NC)c2)c1	LASV entry inh inconclusive
CCCCN(C)C(=S)Nc1ccc(Oc2ccccc2)cc1	Cycloheximide cs 22, Marburg entry inh inconclusive
CCC1CN(C(=O)N2CCC(C(=O)NCc3cc(OC)c(OC)c(OC)c3)CC2)c2ccccc2O1 (configuration not stated)	LASV entry inh inconclusive
Cc1cc(C)n2nc(SCC(=O)N3CCN(c4ccccc4)CC3)nc2n1	LASV entry inh inconclusive (no result: Cycloheximide cs, Shiga toxin inh)
CN1/C(=C/C(=O)C2CCC2)Sc2ccccc21	Cycloheximide cs 56.6, Shiga toxin inh 138.8
CCC1=NN(C(=O)c2ccc(Br)cc2)C(O)(c2ccc(C)cc2)C1 (configuration not stated)	Cycloheximide cs 33, Shiga toxin inh 32, Marburg entry inh inconclusive
Cc1cc(NC(=O)COc2ccc(C(C)(C)C)cc2)no1	Cycloheximide cs 31.7, Shiga toxin inh 49.8
O=C(C[C@@H]1C[C@H]2c3cc(NC(=O)C4CCC4)ccc3O[C@H]2[C@@H](CO)O1)NCc1ccc(-c2ccccc2)cc1	Vaccinia mCherry inconclusive (no result: Cycloheximide cs, Shiga toxin inh, LASV entry inh, Marburg entry inh)
N=c1c2c(n(Cc3ccccc3)c3c1CCC3)CCC2	Vaccinia Venus inconclusive, LASV entry inh 1.6µM, Marburg entry inh inconclusive (no result: Vaccinia mCherry)
COc1ccc2c(Cl)c(C(=O)NN)sc2c1	LASV entry inh inconclusive
CCCc1ccc(C(=O)NNc2cccc(C)c2)cc1	Vaccinia mCherry inconclusive, Cycloheximide cs 29, Shiga toxin inh 46, LASV entry inh inconclusive, Marburg entry inh 4µM
Cc1ccc(-c2csc(NC(=O)c3ccc4c(=O)n5c(nc4c3)CCCCC5)n2)cc1	LASV entry inh inconclusive, Marburg entry inh inconclusive
CCn1cc(C(=O)N2CCN(c3ccccc3F)CC2)c(=O)c2cc(S(=O)(=O)N(C)C3CCCCC3)ccc21	none (no result: Cycloheximide cs, Shiga toxin inh)
Cc1ccc(Cn2cc(C=O)c(-c3ccc(C)cc3)n2)cc1	Cycloheximide cs 52, Shiga toxin inh 78, LASV entry inh inconclusive, Marburg entry inh inconclusive
CC1CCCN(CC(O)COC(c2ccccc2)c2ccccc2)C1 (configuration not stated)	LASV entry inh inconclusive, Marburg entry inh 4µM
Cc1ccc(/C=N\NC(=O)C2CC(=O)N(c3ccccc3)C2)o1 (configuration not stated)	Cycloheximide cs 24
CN(C)/[N+]([O-])=N/Oc1cc(ON=[N+]([O-])N2CCN(c3ncccn3)CC2)c([N+](=O)[O-])cc1[N+](=O)[O-]	none (no result: Vaccinia mCherry, Vaccinia Venus, LASV entry inh, Marburg entry inh)
CC(=O)Nc1ccc(S(=O)(=O)N2CCN=C2SCc2ccc(F)cc2)cc1	none (no result: Vaccinia mCherry, Vaccinia Venus, LASV entry inh, Marburg entry inh)
COc1cccc2cc(C(=O)Nc3ccccc3C)/c(=N/O)oc12	Cycloheximide cs 27.9, Shiga toxin inh 89.3 (no result: Vaccinia mCherry, Vaccinia Venus, LASV entry inh, Marburg entry inh)
Cc1ccc(CN2C(=O)C[C@@H](NS(=O)(=O)c3ccc4ccccc4c3)C/C=C\C2c2ccc(C)cc2)cc1 (some centres not stated)	none (no result: Vaccinia mCherry, Vaccinia Venus, LASV entry inh, Marburg entry inh)
COc1ccc(CN2CCOc3ccc(CN4CCC(O)CC4)cc3C2)c(OC)c1OC	none (no result: Cycloheximide cs, Shiga toxin inh, LASV entry inh, Marburg entry inh)
COc1cccc(C2/C(=C(/O)c3ccc4c(c3)OCO4)C(=O)C(=O)N2CCN2CCOCC2)c1 (configuration not stated)	Cycloheximide cs 9.6 (no result: Vaccinia mCherry, Vaccinia Venus, LASV entry inh, Marburg entry inh)
COc1cccc(/C=C2\CCC(C3CCCC3)C2=O)c1OC (configuration not stated)	Cycloheximide cs 38, Shiga toxin inh 97, Marburg entry inh inconclusive
Cc1ccc(Sc2c([N+](=O)[O-])c(=O)n(C)c3ccccc23)cc1	Cycloheximide cs 10.2 (no result: Vaccinia mCherry, Vaccinia Venus, LASV entry inh, Marburg entry inh)
CC(C)NC(=O)[C@@H]1C[C@@H](Sc2ccccn2)CN1C1CCN(C)CC1	none (no result: Cycloheximide cs, Shiga toxin inh, LASV entry inh, Marburg entry inh)
COc1cccc(NC(=O)CN(C)C(C)C(=O)Nc2cc([N+](=O)[O-])ccc2Cl)c1 (configuration not stated)	LASV entry inh inconclusive
Cc1ccccc1C(=O)NC(=S)Nc1ncccn1	Cycloheximide cs 18, Marburg entry inh inconclusive
OCC(O)/C=N/Nc1nc2ccccc2s1 (configuration not stated)	Vaccinia mCherry inconclusive, Shiga toxin inh 48, Marburg entry inh inconclusive
COc1ccccc1NC(=S)NNC(=O)c1nn(C)c(C)c1Cl	Cycloheximide cs 34.0
COc1ccc(NC2CCCN(C(=O)c3cc4ncccn4n3)C2)cc1 (configuration not stated)	Cycloheximide cs 25, Shiga toxin inh 36 (no result: Vaccinia mCherry, Vaccinia Venus, LASV entry inh, Marburg entry inh)
COc1ccc(OC)c(CNn2c(-c3cccc(C)c3)nc3ccccc3c2=O)c1	Marburg entry inh inconclusive
CCSc1ncc(Cl)c(C(=O)Nc2c(C(=O)Nc3ccc(Cl)cc3)oc3ccccc23)n1	Marburg entry inh inconclusive (no result: Cycloheximide cs, Shiga toxin inh)
CC12CCC=CC1C(c1cccc(Br)c1)N(Cc1ccccc1)C2=O (configuration not stated)	none (no result: Vaccinia mCherry, Vaccinia Venus, LASV entry inh, Marburg entry inh)
COc1ccc(OC)c(C=NN=Cc2cc(OC)ccc2OC)c1	none (no result: Cycloheximide cs, Shiga toxin inh, LASV entry inh, Marburg entry inh)
CCc1cc2c(=O)c(-c3cscn3)coc2cc1OC	Shiga toxin inh 101 (no result: Vaccinia mCherry, Vaccinia Venus, LASV entry inh)
CCOc1ccc(NC(=S)Nc2cc(C)[nH]n2)cc1	Cycloheximide cs 27, Shiga toxin inh 62
Cc1cc(C(=O)Nc2nc(-c3ccccn3)cs2)ccc1[N+](=O)[O-]	Vaccinia mCherry inconclusive, Cycloheximide cs 28, LASV entry inh inconclusive, Marburg entry inh inconclusive
O=C(c1ccco1)N1CCN(C(=O)N2c3ccccc3Sc3ccccc32)CC1	Vaccinia mCherry inconclusive, Vaccinia Venus inconclusive, LASV entry inh inconclusive, Marburg entry inh inconclusive
CCCCCC(=O)N1C[C@@H](n2cc(C3CC3)nn2)[C@H](O)C[C@H]1c1ccccc1	none (no result: Vaccinia mCherry, Vaccinia Venus, Cycloheximide cs, Shiga toxin inh, Marburg entry inh)
COc1ccc(Nc2nc(N)nc(CSC(=S)N3CCCCC3C)n2)cc1 (configuration not stated)	Vaccinia Venus inconclusive, Cycloheximide cs 28, Shiga toxin inh 65, LASV entry inh 7.1µM, Marburg entry inh inconclusive
Fc1ccc2[nH]c3c(N4CCN(c5ccccc5)CC4)ncnc3c2c1	Vaccinia mCherry inconclusive, Vaccinia Venus inconclusive, LASV entry inh inconclusive, Marburg entry inh inconclusive
CCc1cc2c(nc1CC)CCN(CCC(C)=NO[C@@H](C)CN1CCCc3nc(C)c(C)cc31)C2	none (no result: Vaccinia mCherry, Vaccinia Venus, Cycloheximide cs, Shiga toxin inh, LASV entry inh)
O=C(NCCNC(=O)c1cc(OCC(F)(F)F)ccc1OCC(F)(F)F)Nc1ccc(OC(F)(F)F)cc1	none (no result: Vaccinia mCherry, Vaccinia Venus)
O=C(CCCN1C(=O)C(=Cc2ccc3c(c2)OCO3)SC1=S)Nc1ccc(C(=O)O)c(O)c1	none (no result: Cycloheximide cs, Shiga toxin inh, LASV entry inh, Marburg entry inh)
N#C/C(=N\Nc1ccc(F)cc1)C(=N)N1CCCCC1	Cycloheximide cs 47, Shiga toxin inh 112, LASV entry inh inconclusive, Marburg entry inh inconclusive
O=C(CN1C(=O)COc2ccc(S(=O)(=O)N3CCOCC3)cc21)Nc1ccc(F)c(Cl)c1	none (no result: Cycloheximide cs, Shiga toxin inh, Marburg entry inh)
NC(CC(=O)O)C1CCCCC1 (configuration not stated)	none (no result: Vaccinia mCherry, Vaccinia Venus, LASV entry inh, Marburg entry inh)
COc1ccccc1C(=O)NC(=S)/C=C1/N(C)c2ccccc2C1(C)C	Vaccinia mCherry inconclusive, Cycloheximide cs 14.0, LASV entry inh inconclusive, Marburg entry inh 14.1µM
OCc1nc2ccccc2n1CCCOc1ccc(Br)cc1	Cycloheximide cs 21.3, Shiga toxin inh 39.5, LASV entry inh inconclusive (no result: Vaccinia mCherry)
O=C(Nc1ccc(N2CCOCC2)c(Cl)c1)c1cccnc1	Cycloheximide cs 26, Shiga toxin inh 53, LASV entry inh inconclusive, Marburg entry inh inconclusive (no result: Vaccinia mCherry)
Fc1ccc(NC(=S)Nc2ccccc2Cl)cc1	LASV entry inh inconclusive
CCCc1cc(C(=O)Nc2cccc(Cl)c2C)no1	Cycloheximide cs 52, Shiga toxin inh 66
CC(=O)Nc1nc(-c2ccccc2)ns1	Cycloheximide cs 23.3, Shiga toxin inh 38.1, Marburg entry inh inconclusive (no result: Vaccinia mCherry, Vaccinia Venus)
